Source: PubChem
Only some compounds are listed: those with a hit (about 15% of all), similar ones and a draw of the others.
RORg inh: blocks mouse ROR gamma transcriptional activity; 310,000 compounds, 5.4% hits; Potency, µM (series often up to 53.6 µM), hits mostly inhibitors; P51450; Drosophila S2 Gal4-RORgamma UAS-luciferase reporter, 20 h; AID 2551; further: nearly all actives have a fitted effect of over 60% in size
Target sequence (P51450 whole entry, looked up, the tested form may be a part): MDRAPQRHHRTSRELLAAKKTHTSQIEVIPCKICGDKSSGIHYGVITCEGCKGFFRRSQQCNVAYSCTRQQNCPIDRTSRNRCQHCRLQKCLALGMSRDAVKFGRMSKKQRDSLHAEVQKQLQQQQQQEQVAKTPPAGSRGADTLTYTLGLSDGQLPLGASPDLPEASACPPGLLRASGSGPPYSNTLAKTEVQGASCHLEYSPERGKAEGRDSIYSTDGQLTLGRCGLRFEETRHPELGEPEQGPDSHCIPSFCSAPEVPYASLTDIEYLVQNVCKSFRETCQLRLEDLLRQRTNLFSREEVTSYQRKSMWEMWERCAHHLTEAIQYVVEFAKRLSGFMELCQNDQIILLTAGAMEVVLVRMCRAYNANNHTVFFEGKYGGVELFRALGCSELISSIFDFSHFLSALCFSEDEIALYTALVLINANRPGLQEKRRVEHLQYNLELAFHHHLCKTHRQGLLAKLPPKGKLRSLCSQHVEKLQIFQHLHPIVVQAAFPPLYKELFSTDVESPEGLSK
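A Gal4/UAS one-hybrid system in insect cells: metallothionein-promoter Gal4–ROR gamma fusion plus Photinus luciferase reporter. Copper sulfate 700 uM final, 20 hr ambient incubation, luminescent detection after 10 min with reagent.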
ELG1 DNA repair: ELG1-dependent DNA repair inhibition | HEK293T ELG1-luciferase reporter, luminescence, 16 h; DNA damage induced by 5-fluorouridine | Potency, µM (highest dose often 46.1 µM), hits mostly inhibitors | 330,000 compounds, 2.3% hits; further: nearly all actives have a fitted effect of over 55% in size
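Luminescence from the luciferase reporter, measured 30 min after ONE-Glo reagent at room temperature, was the read-out. Beforehand, 2,000 cells per well were exposed for 16 hr at 37 °C to 5-fluorouridine together with compound or vehicle.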
12-LOX inh: ALOX12 (human) lipoxygenase inhibition; P18054; purified 12hLO, xylenol orange hydroperoxide absorbance; Potency, µM (titrated, usually from 108 µM), hits mostly inhibitors; 580,000 compounds, 1.1% hits; AID 1671190
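Purified human 12hLO at 150 nM in 25 mM Hepes, 0.01% Triton X-100, pH 7.0, preincubated 15 min at room temperature with compound. Reaction started with 40 uM arachidonic acid, 30 min at room temperature. Hydroperoxide measured by Fe-xylenol orange, 573/405 nm absorbance ratio.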
DT40 TDP1 CPT: DT40-hTDP1 cell growth loss with CPT; chicken DT40 Tdp1-/-;hTDP1 cells + 20 nM CPT, ATP luminescence, 48 h; Potency, µM (highest dose often 46.2 µM), hits mostly inhibitors; 420,000 compounds, 12% hits; further: nearly all actives have a fitted effect of over 55% in size
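Cell growth measured by CellTiter-Glo luminescence after a minimum 48 h, 37 C compound exposure with 20 nM CPT in Tdp1-knockout DT40 cells stably expressing hTDP1, seeded 400/well; qHTS titration format.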
VP16 counter: counter-screen for ROR gamma inhibitors: Gal4-VP16 reporter; Drosophila S2 Gal4-VP16 UAS-luciferase, luminescence, 20 h; Potency, µM (top dose mostly 53.6 µM), actives largely listed as inhibitors; 310,000 compounds, 3.5% hits;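 further: Gal4-VP16 expression switched on by copper sulfate through the metallothionein promoter; nearly all actives have a fitted effect of over 50% in size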
TDP1 cell noCPT: qHTS for Inhibitors of human tyrosyl-DNA phosphodiesterase 1 (TDP1): qHTS in cells in absence of CPT; DT40 Tdp1-/- hTDP1 cells, no CPT, ATP luminescence, 48 h; Potency, µM (highest dose often 46.2 µM), hits mostly inhibitors; 420,000 compounds, 15% hits; further: nearly all actives have a fitted effect of over 55% in size
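Seeded 400 DT40-hTDP1 cells/well (vehicle DMSO, no 20 nM CPT); pinned compounds; ≥48 hr at 37 °C; CellTiter-Glo luminescence as viability measure.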
A number is an active result; – = inactive; ? = inconclusive; · = no result given; ! = a repeat was not active; [ ] = another dose, or the depositor's remark. The call rests on the fitted dose curve; in most records, active means well fitted curve in the direction sought with a large enough effect; inconclusive means small, poorly fitted or top-dose-only effect, or another doubt; inactive means no such curve, though single readings can be large; an effect the other way counts as inactive or inconclusive.

SMILES	RORg inh	ELG1 DNA repair	12-LOX inh	DT40 TDP1 CPT	VP16 counter	TDP1 cell noCPT
O=C(CSc1nnnn1-c1cccnc1)Nc1cccc(Cl)c1	–	–	–	–	–	–
CCC(Sc1ncnc2sc3c(c12)CCCC3)C(=O)OCC(C)C (stereo not drawn)	·	·	–	25.9µM	·	?
CC(C)NC(=O)/C=C/c1ccc(F)c(Cl)c1	·	·	–	·	·	·
CCOc1ccc(NS(=O)(=O)c2ccc(-c3cc(C)no3)s2)cc1	·	·	?	?	·	18µM
Cc1nn(Cc2ccccc2)c(C)c1/C=N/NC(=O)c1ccccc1O	11.2µM	?	–	–	17.8µM	–
O=C(/C(Cl)=C/N1CCN(C(c2ccccc2)c2ccccc2)CC1)C(F)(F)F	·	·	–	·	·	·
O/N=C1\CC/C(=N\O)c2nn(-c3ccc(Cl)cc3Cl)nc21	?	–	–	25.9µM	–	?
COc1ccc(NC(=S)N(CCCN2CCOCC2)C(C)c2cc3ccccc3o2)cc1 (stereo not drawn)	10µM	–	–	–	–	–
CC(C)=CCCC1(C)C=Cc2c(c(C)cc3c2[nH]c2cc(O)ccc23)O1 (stereo not drawn)	–	–	?	?	?	16µM
COc1ccc(Cn2c(CCC(=O)Nc3ccc(C)c(C)c3)nc3cccnc32)cc1	–	?	–	13µM!	–	20.6µM
O=C(O)c1ccc(NC(=S)NC(=O)c2ccc(-c3ccccc3)cc2)cc1	–	?	?	–	–	?
CCc1cccc2cc3c(N)c(C(=O)Nc4ccc(S(=O)(=O)N5CCCC5)cc4)sc3nc12	–	?	?	?	–	8.2µM
CCOCCCNCc1ccc(OC)cc1	–	–	?	–	–	–
COCCN1C(=O)C(=O)/C(=C(/O)c2ccc(OCC(C)C)c(C)c2)C1c1cccnc1 (stereo not drawn)	·	·	–	·	·	·
C[C@H](NC(=O)C(=O)Nc1cccc2[nH]ccc12)c1ccccc1	·	·	–	·	·	·
O=C(/C=C/c1ccc(F)cc1)NC(=S)N1CCOCC1	–	–	–	–	–	?
N#Cc1ccc(-c2csc(NC(=O)c3cc(-c4cccs4)nc4ccccc34)n2)cc1	–	?	–	?	–	?
CCN(CC)CCNS(=O)(=O)c1ccc2c3c(cccc13)C(=O)N2	–	–	–	?	–	15µM
CCOc1ccc(-c2cc(NC(=O)Nc3cccc(C(C)=O)c3)c(C(=O)OC)s2)cc1	·	·	–	23µM	·	–
COc1cccc(CC2(CO)CCN(C(=O)NCCc3ccccc3)CC2)c1	–	?	–	–	–	–
COc1ccc(Cl)cc1NC(=O)C/C(C)=N/NC(=O)c1ccc(O)cc1	8.9µM	–	–	–	?	–
CCOC(=O)N1C(=O)[C@@](CC)(c2ccccc2)N1C(=O)OCC	–	–	–	8.2µM	–	13µM
O=C(N1CCN(c2ccccc2)CC1)C12CC3CC(CC(C3)C1)C2	–	–	–	–	–	?
COc1cccc(C(=O)C(C)C(=O)c2cccc(OC)c2)c1	·	·	–	·	·	·
CCn1c(=O)cc(OCC(=O)N2CCN(c3cccc(C(F)(F)F)c3)CC2)c2ccccc21	–	?	–	16µM	?	23µM
SMILES	RORg inh	ELG1 DNA repair	12-LOX inh	DT40 TDP1 CPT	VP16 counter	TDP1 cell noCPT
Cc1ccc([N+](=O)[O-])cc1-c1ccc(/C=N/NC(=O)c2cc3c(ccc4ccccc43)o2)o1	–	–	–	?	–	8.2µM
C=C(c1ccccc1Cl)[n+]1ccccc1	–[1.91 µM]	–	–	11.6µM	–	7.31µM
CC(C)Cn1cnc2c1c(=O)n(CC(=O)Nc1ccc(C#N)cc1)c(=O)n2Cc1ccccc1	·	·	–	·	·	·
COc1ccc(-c2noc(N3CCN(c4cccc(Cl)c4)CC3)n2)cc1OC	·	·	–	?	·	8.2µM
CCC(C)NC(C(=O)Nc1ccc(Cl)c([N+](=O)[O-])c1)c1ccccc1 (stereo not drawn)	–	–	?	?	–	16µM
COc1ccc(Cl)cc1Nc1nc2ccc(C)cc2n2cnnc12	–	?	–	23.1µM	–	14.6µM
Cc1ccc(NC(=O)CCNC(=O)c2ccccc2)cc1S(=O)(=O)N1CCCCC1	·	·	–	·	·	·
COc1ccc(-c2nc3ccc(NC(C)=O)cc3c(=O)n2Cc2cccc(Cl)c2)cc1COc1ccc(NC(C)=O)cc1	·	·	·	11µM	·	13µM
COc1ccc(/C=C/C(=O)NCCN2CCOCC2)cc1OC	–	–	–	?	–	20.6µM
CCOc1ccc(CCN2C(=O)C(=O)N([C@@H](Cc3ccc(O)cc3)CN3CCC[C@H]3CN3C(=O)C(=O)NC[C@@H]3Cc3ccc(O)cc3)C[C@@H]2Cc2ccccc2)cc1	·	·	–	?	·	?
Cc1ccccc1C(=O)N(Cc1ccco1)C1CC1	·	·	–	·	·	·
CC(C)CN(CC(C)C)S(=O)(=O)c1cc([N+](=O)[O-])ccc1N1CCCCCC1	–	–	?	?	–	16µM
O=C(CCc1ncc(-c2ccc(Cl)cc2)o1)N1CCSCC1	·	·	–	·	·	·
O=C(c1ccoc1)N1CCC(Cc2nc(C3CCOCC3)no2)CC1	·	·	–	·	·	·
CCCCCCc1cc2cc(-c3nnc(-c4ccccc4O)o3)c(=O)oc2cc1O	–	?	–	8.2µM	–	7.3µM
CCCCC[C@H](C)N1C[C@@H](COCc2ccccc2)Oc2cc(N3CCC[C@H]3CO)ccc2S1(=O)=O	·	·	–	?	·	?
CCCN(C(=O)Cn1nc(Cc2ccncc2)c2ccccc2c1=O)c1ccc(CC)cc1	·	·	–	·	·	·
O=c1[nH]c(C2CCN(Cc3ccc(C(F)(F)F)cc3)CC2)nn1Cc1ccccc1	·	·	–	·	·	·
Cn1c(=O)c2c(nc(NCCc3ccccc3)n2Cc2ccc(Br)cc2)n(C)c1=O	·	·	–	·	·	·
COc1cc(OC)c(-c2nn3c(-c4cc(C)[nH]n4)nnc3s2)cc1OC	·	·	·	7.08µM	·	4.47µM
Cc1nc2cc(NS(=O)(=O)c3ccccc3Cl)ccc2o1	·	·	–	·	·	·
O=C1c2ccccc2C(=O)N1CC(=O)N1c2ccccc2Sc2ccc(C(F)(F)F)cc21	–	–	–	–	–	–
O=C(Nc1nc(-c2ccc(Cl)s2)cs1)c1ccncc1	–	–	–	9.2µM	–	9.2µM
O=C(c1ccc2c(c1)OCO2)N1CC(Oc2ccc(F)c(F)c2)C1	·	·	–[6.33 µM]	·	·	·
Cc1cccc(Cn2c(COc3ccc(Cl)cc3)nc3ccccc32)c1	·	·	–	23.1µM	·	16.4µM
Cc1cc(C)c2cc(C#N)c(N3CCCN(C(=S)NCCCN(C)C)CC3)nc2c1	–	–	–	?	–	23µM
COc1cccc2[nH]c3c(N4CC(C)CC(C)C4)ncnc3c12 (stereo not drawn)	?	14.6µM	·	·	–	·
Clc1ccc(CN2C3=NCCCN3c3ccccc32)cc1Cl	–	–	–	–	–	15µM
COc1ccc(CCNCC(O)COc2cccc(Br)c2)cc1 (stereo not drawn)	–	–	?	?	–	?
Cc1ccc(S(=O)(=O)N(C)C)cc1NC(=O)C1CCCN(C(=O)c2ccc(Cl)cc2)C1 (stereo not drawn)	·	–	–	?	·	?
